“And” between values parts separate entries of the source, which are not always exact repeats. Equal values may be shown once. Out of some 5,500 compounds screened, about 2,000 (36%) were called active. Roughly 18% stayed inconclusive and do not appear here. No stated cut-off is given here; in the data, active means normalized growth mostly below about 0.91 (no sharp cut-off); inconclusive means no clear call, values can overlap the other calls; inactive means mostly above about 0.92. This is one part of the list.
Assay: chemical genetic growth profiling, strain panel (AID 1159580);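 further: tested at 20 µM; growth read once vehicle control cultures reached saturation at 30 °C; 1 = growth at the plate median or of vehicle wells; lower values mean less growth of the strain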
Conditions: S. cerevisiae deletion strains, growth OD

Measured: normalized growth

C[C@]12CCC(=O)C=C1C=CC1C2CC[C@@]2(C)C1CC[C@@]21CCC(=O)O1 (stereo partly specified)
active: locus YDL101C, strain DUN1, active compounds read low 0.877 | locus YDL192W, strain arf1, active compounds read low 0.866 | locus YDR137W, strain rgp1, active compounds read low 0.75 | locus YDR162C, strain NBP2, active compounds read low 0.584 | locus YDR392W, strain spt3, active compounds read low 0.662 | locus YDR502C, strain sam2, active compounds read low 0.914 | locus YGL086W, strain mad1, active compounds read low 0.917 | locus YKR001C, strain vps1, active compounds read low 0.788 | locus YLR039C, strain RIC1, active compounds read low 0.588 | locus YLR262C, strain YPT6 (second series), active compounds read low 0.792 | locus YLR262C, strain YPT6, active compounds read low 0.525 | locus YLR342W, strain FKS1 (second series), active compounds read low 0.785 | locus YLR418C, strain cdc73, active compounds read low 0.702 | locus YMR307W, strain GAS1, active compounds read low 0.597 | locus YNL307C, strain MCK1, active compounds read low 0.831 | locus YNR052C, strain pop2, active compounds read low 0.906 | locus YOR184W, strain ser1, active compounds read low 0.724 | locus YOR270C, strain vph1, active compounds read low 0.771 | locus YPR163C, strain tif3, active compounds read low 0.867
inactive: locus YAL013W, strain DEP1, active compounds read low 0.956 | locus YAL021C, strain ccr4, active compounds read low 0.971 | locus YAL026C, strain drs2, active compounds read low 0.97 | locus YAL030W, strain snc1, active compounds read low 0.974 | locus YBL061C, strain skt5, active compounds read low 0.977 | locus YBR009C, strain hhf1, active compounds read low 0.962 | locus YBR021W, strain FUR4, active compounds read low 1 | locus YBR023C, strain chs3, active compounds read low 0.979 | locus YBR171W, strain sec66, active compounds read low 0.966 | locus YBR229C, strain ROT2, active compounds read low 0.979 | locus YBR231C, strain swc5, active compounds read low 0.989 | locus YBR279W, strain paf1, active compounds read low 0.983 | locus YCL011C, strain gbp2, active compounds read low 0.968 | locus YCL016C, strain dcc1, active compounds read low 0.976 | locus YCL029C, strain bik1, active compounds read low 0.949 | locus YCL061C, strain MRC1, active compounds read low 0.954 | locus YCL069W, strain vba3, active compounds read low 0.974 | locus YCR088W, strain abp1, active compounds read low 0.974 | locus YDL005C, strain med2, active compounds read low 0.98 | locus YDL035C, strain GPR1, active compounds read low 0.962 | locus YDL040C, strain nat1, active compounds read low 0.977 | locus YDL074C, strain BRE1, active compounds read low 0.872 | locus YDL185W, strain tfp1, active compounds read low 0.967 | locus YDR001C, strain nth1, active compounds read low 0.952 | locus YDR069C, strain doa4, active compounds read low 0.984 | locus YDR101C, strain arx1, active compounds read low 0.955 | locus YDR150W, strain NUM1, active compounds read low 0.985 | locus YDR159W, strain sac3, active compounds read low 0.901 | locus YDR195W, strain ref2 1.12 | locus YDR297W, strain sur2, active compounds read low 0.981 | locus YDR318W, strain mcm21, active compounds read low 0.956 | locus YDR334W, strain swr1, active compounds read low 0.977 | locus YDR335W, strain msn5, active compounds read low 0.976 | locus YDR388W, active compounds read low 0.969 | locus YEL003W, strain gim4, active compounds read low 0.962 | locus YEL037C, strain rad23, active compounds read low 0.971 | locus YEL061C, strain CIN8 (second series), active compounds read low 0.967 | locus YEL061C, strain CIN8, active compounds read low 0.978 | locus YER015W, strain faa2, active compounds read low 0.979 | locus YER016W, strain bim1, active compounds read low 0.975 | locus YER110C, active compounds read low 0.965 | locus YER111C, strain swi4, active compounds read low 0.962 | locus YER155C, strain BEM2 (second series), active compounds read low 0.988 | locus YER155C, strain BEM2, active compounds read low 0.996 | locus YER167W, strain BCK2, active compounds read low 0.956 | locus YFR010W, strain ubp6, active compounds read low 0.986 | locus YGL078C, strain dbp3, active compounds read low 0.985 | locus YGL167C, strain pmr1, active compounds read low 0.968 | locus YGL173C, strain kem1, active compounds read low 0.953 | locus YGL227W, strain vid30, active compounds read low 0.988 | locus YGL240W, strain doc1, active compounds read low 0.992 | locus YGL248W, strain PDE1, active compounds read low 0.919 | locus YGL253W, strain hxk2, active compounds read low 0.947 | locus YGR135W, strain pre9, active compounds read low 0.936 | locus YGR252W, strain gcn5, active compounds read low 0.969 | locus YHR013C, strain ard1, active compounds read low 0.901 | locus YHR027C, strain rpn1, active compounds read low 0.982 | locus YHR030C, strain SLT2, active compounds read low 0.948 and 0.967 | locus YHR079C, strain IRE1 (second series), active compounds read low 0.971 | locus YHR079C, strain IRE1, active compounds read low 0.98 | locus YHR094C, strain hxt1, active compounds read low 0.974 | locus YHR129C, strain ARP1, active compounds read low 0.939 | locus YHR142W, strain chs7, active compounds read low 0.922 | locus YHR200W, strain rpn10, active compounds read low 0.984 | locus YIL066C, strain RNR3, active compounds read low 0.95 | locus YIL073C, strain SPO22, active compounds read low 0.948 | locus YIL125W, strain kgd1, active compounds read low 0.979 | locus YIR030C, strain dcg1, active compounds read low 0.979 | locus YJL092W, strain hpr5, active compounds read low 0.963 | locus YJL095W, strain BCK1 (second series), active compounds read low 0.984 | locus YJL095W, strain BCK1, active compounds read low 0.807 and 0.975 | locus YJL115W, strain asf1, active compounds read low 0.971 | locus YJL129C, strain trk1, active compounds read low 0.95 | locus YJL134W, strain LCB3, active compounds read low 0.982 | locus YJL154C, strain vps35, active compounds read low 0.979 | locus YJL164C, strain tpk1, active compounds read low 0.946 | locus YJL166W, strain qcr8, active compounds read low 0.993 | locus YJL168C, strain set2, active compounds read low 0.969 | locus YJL187C, strain SWE1 (second series), active compounds read low 0.931 | locus YJL187C, strain SWE1, active compounds read low 0.973 | locus YJR043C, strain POL32, active compounds read low 1.06 | locus YJR066W, strain TOR1, active compounds read low 0.951 | locus YKL009W, strain mrt4, active compounds read low 0.948 | locus YKL068W, active compounds read low 0.966 | locus YKL085W, strain MDH1 (second series), active compounds read low 0.971 | locus YKL085W, strain MDH1, active compounds read low 0.971 | locus YKL160W, strain elf1, active compounds read low 0.982 | locus YKR026C, strain gcn3, active compounds read low 0.98 | locus YKR091W, strain srl3, active compounds read low 0.969 | locus YLL001W, strain dnm1, active compounds read low 0.983 | locus YLL026W, active compounds read low 0.989 | locus YLL041C, strain sdh2, active compounds read low 0.983 | locus YLR027C, strain aat2, active compounds read low 0.994 | locus YLR058C, strain SHM2, active compounds read low 0.959 | locus YLR102C, strain apc9, active compounds read low 0.973 | locus YLR113W, strain HOG1, active compounds read low 0.934 | locus YLR221C, strain rsa3, active compounds read low 0.956 | locus YLR258W, strain gsy2, active compounds read low 0.964 | locus YLR268W, strain sec22, active compounds read low 0.914 | locus YLR320W, strain mms22, active compounds read low 0.9 | locus YLR330W, strain CHS5, active compounds read low 0.938 | locus YLR342W, strain FKS1, active compounds read low 0.961 | locus YLR357W, strain rsc2, active compounds read low 1.01 | locus YLR370C, strain arc18, active compounds read low 0.969 | locus YLR371W, strain rom2, active compounds read low 0.975 | locus YLR384C, strain iki3, active compounds read low 0.993 | locus YML016C, strain PPZ1, active compounds read low 0.973 | locus YML032C, strain rad52, active compounds read low 0.971 | locus YML120C, strain ndi1, active compounds read low 0.971 | locus YML124C, strain tub3, active compounds read low 0.986 | locus YMR058W, strain fet3, active compounds read low 0.964 | locus YMR078C, strain ctf18, active compounds read low 0.973 | locus YMR125W, strain sto1, active compounds read low 0.985 | locus YMR129W, active compounds read low 0.973 | locus YMR205C, strain PFK2, active compounds read low 0.938 | locus YMR223W, strain ubp8, active compounds read low 0.941 | locus YMR231W, strain pep5, active compounds read low 0.99 | locus YNL067W, strain RPL9B, active compounds read low 0.937 | locus YNL071W, strain lat1, active compounds read low 0.927 | locus YNL128W, strain TEP1, active compounds read low 0.965 | locus YNL153C, strain GIM3, active compounds read low 0.953 | locus YNL183C, strain NPR1, active compounds read low 0.928 | locus YNL209W, strain ssb2, active compounds read low 0.985 | locus YNL233W, strain BNI4, active compounds read low 0.923 | locus YNL248C, strain rpa49, active compounds read low 0.912 | locus YNL250W, strain rad50, active compounds read low 0.981 | locus YNL271C, strain bni1, active compounds read low 0.968 | locus YNL298W, strain CLA4, active compounds read low 0.955 | locus YNL322C, strain KRE1 (second series), active compounds read low 0.991 | locus YNL322C, strain KRE1, active compounds read low 0.997 | locus YNR049C, strain mso1, active compounds read low 0.947 | locus YOL012C, strain htz1 0.991 | locus YOL147C, strain pex11, active compounds read low 0.971 | locus YOR001W, strain rrp6, active compounds read low 1 | locus YOR061W, strain CKA2, active compounds read low 0.958 | locus YOR069W, strain VPS5, active compounds read low 0.975 | locus YOR070C, strain gyp1, active compounds read low 0.969 | locus YOR080W, strain dia2, active compounds read low 0.979 | locus YOR083W, strain WHI5, active compounds read low 0.975 | locus YOR106W, strain vam3, active compounds read low 0.961 | locus YOR136W, strain idh2, active compounds read low 0.963 | locus YOR144C, strain elg1, active compounds read low 0.976 | locus YOR231W, strain MKK1, active compounds read low 0.97 | locus YOR265W, strain rbl2, active compounds read low 0.983 | locus YOR290C, strain snf2, active compounds read low 0.947 | locus YOR316C, strain cot1, active compounds read low 0.968 | locus YPL051W, strain arl3, active compounds read low 0.969 | locus YPL055C, strain LGE1, active compounds read low 0.909 | locus YPL078C, strain atp4, active compounds read low 0.975 | locus YPL106C, strain sse1, active compounds read low 0.994 | locus YPL240C, strain hsp82, active compounds read low 0.998 | locus YPL241C, strain CIN2, active compounds read low 0.991 | locus YPL256C, strain CLN2, active compounds read low 0.946 | locus YPR119W, strain clb2, active compounds read low 0.981 | locus YPR141C, strain kar3, active compounds read low 0.947 | locus YPR167C, strain met16, active compounds read low 0.967 | strain wtn01, active compounds read low 0.902

Reference: PubChem BioAssay AID1159580 (chemical genetic matrix, 2015)
